DT40 TDP1 CPT – DT40-hTDP1 cell growth loss with CPT; chicken DT40 Tdp1-/-;hTDP1 cells + 20 nM CPT, ATP luminescence, 48 h; Potency, µM (top dose mostly 46.2 µM), inactives show at the highest dose activity change, negative = growth inhibition, most hits filed as inhibitors; 12% of 420,000 active; AID 686979; also: potency is read from the fitted curve at half-maximal effect; nearly all actives have a fitted effect of over 55% in size
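Chicken DT40 Tdp1-/- cells complemented with human TDP1, 400 cells/well, exposed to compounds plus 20 nM camptothecin for at least 48 h at 37 C; viability read as ATP content by CellTiter-Glo luminescence.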
HT1080 IDH1KD tx – HT-1080 IDH1 knockdown cell toxicity (counter line) | HT-1080 IDH1 knockdown viability, ATP luminescence, 48 h | Potency, µM (titrated, usually from 46.1 µM), for the others: top-dose activity, negative = toxicity, actives largely listed as cytotoxic | 2% of 360,000 active;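 also: potency is read from the fitted curve at half-maximal effect; 0% = DMSO wells and -100% = cell-free medium wells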
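Using the IDH1-knockdown HT-1080 line run in the same batch and compound series as the NT line, viability after 48 h at 37 °C was determined by CellTiter-Glo luminescence and expressed as % activity.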
HT1080-NT tox – kills 2HG-producing HT-1080-NT fibrosarcoma cells; 1.6% of 360,000 active; Potency, µM (highest dose often 46.1 µM), without a hit: at the top dose activity, negative = less viability, usual class: cytotoxic; HT-1080-NT fibrosarcoma viability, CellTiter-Glo ATP luminescence, 48 h;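 also: NT is the 2HG producing partner of a matched IDH1 knockdown line; potency is read from the fitted curve at half-maximal effect; 0% = DMSO-treated cells and -100% = media-only wells without cells; nearly all actives have a fitted effect of over 55% in size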
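Viability by CellTiter-Glo luminescence after 48 h compound exposure at 37C of HT-1080-NT cells (750/well, RPMI, 5% FBS). % activity scaled between DMSO wells and medium-only wells, then curve-fitted and categorized by curve class.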
ELG1 repair inh – ELG1-dependent DNA repair inhibition | HEK293T ELG1-luciferase reporter, luminescence, 16 h; DNA damage induced by 5-fluorouridine | Potency, µM (highest dose often 46.1 µM), inactives show at the highest dose activity change, negative = inhibition, actives largely listed as inhibitors | 2.3% of 330,000 active | AID 504467; also: potency is read from the fitted curve at half-maximal effect; nearly all actives have a fitted effect of over 55% in size
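Step one: seed 2,000 cells per well. Step two: pin-transfer compound or DMSO alongside 5-fluorouridine. Step three: incubate 16 hr, 37 °C, 5% CO2. Step four: add ONE-Glo, wait 30 min, read luminescence.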
IL-1B inflam inh – inhibitors of inflammasome signaling (IL-1 beta secretion). 4.7% of 360,000 active. THP-1 LPS/ATP IL-1B secretion, AlphaLISA, 16 h; hits give low values. activity change, % at 57.5 µM; in the data active = activity change below about -50%; inconclusive = mostly about -30% to -49%
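THP-1 cells pretreated 1 hr with compounds (up to 57.5 uM final), then stimulated with LPS (250 ng/mL final) plus ATP (1.25 mM final); secreted IL-1B measured by AlphaLISA after 16 hr, decreased signal indicating inhibition.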
DT40 TDP1 no CPT – qHTS for Inhibitors of human tyrosyl-DNA phosphodiesterase 1 (TDP1): qHTS in cells in absence of CPT; DT40 Tdp1-/- hTDP1 cells, no CPT, ATP luminescence, 48 h; Potency, µM (top dose mostly 46.2 µM), without a hit: at the highest dose activity change, negative = growth inhibition, most hits filed as inhibitors; 15% of 420,000 active; also: potency is read from the fitted curve at half-maximal effect; nearly all actives have a fitted effect of over 55% in size
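Compound effects on proliferation are scored in DT40 Tdp1-/-;hTDP1 cells in the absence of CPT. ATP levels (CellTiter-Glo luminescence) are recorded after a ≥48 hr, 37 °C incubation.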
Numbers without * were called inactive; [ ] = remark or other dose. A selection: hits, their analogues and other compounds. The true share with any hit is near 19%. Unless noted, calls follow the shape of the dose curve; as a rule, active = well fitted curve in the direction sought with a large enough effect; inconclusive = small, poorly fitted or top-dose-only effect, or another doubt; inactive = no such curve, though single readings can be large; an effect the other way counts as inactive or inconclusive. Unless noted, % is scaled to controls: 0 for no effect and ±100 for the full control effect.

COc1ccc(C2Nc3cc(OC)ccc3-n3cccc32)cc1 (stereo not drawn) was read as DT40 TDP1 CPT 23.1µM*, HT1080 IDH1KD tx -22.0%, HT1080-NT tox -15.9%, ELG1 repair inh -17.6%, IL-1B inflam inh inconclusive and DT40 TDP1 no CPT 23.1µM*.
`CCOC(=O)c1cccc(NC(=O)CSc2ncc3c(n2)-c2ccccc2N(C)S3(=O)=O)c1` gave DT40 TDP1 CPT -1.2% and DT40 TDP1 no CPT -4.4%.
Cc1nc(NCc2c(C)nn(C)c2Cl)sc1-c1ccn(CC2COc3ccccc3O2)n1 (stereo not drawn) was read as DT40 TDP1 CPT 16.4µM* and DT40 TDP1 no CPT 20.6µM*.
For CCOc1ccc(Nc2nc(-c3cccc(Cl)c3)c3c(n2)-c2ccccc2OC3)cc1 the results were DT40 TDP1 CPT -26.6% and DT40 TDP1 no CPT inconclusive.
`O=C1CCCc2c1oc1c2CCCC1` gave DT40 TDP1 CPT 15.8%, HT1080 IDH1KD tx 14.9%, HT1080-NT tox 11.8%, IL-1B inflam inh 1.0 and DT40 TDP1 no CPT -4.6%.
For COc1ccc(CN2C(=O)[C@@H]3C(c4ccc(F)cc4)=NO[C@@H]3C2=O)cc1 the results were DT40 TDP1 CPT 0.6%, HT1080 IDH1KD tx 10.1%, HT1080-NT tox 9.8%, ELG1 repair inh 1.3%, IL-1B inflam inh 41.0 and DT40 TDP1 no CPT -17.3%.
`CC(=O)c1ccc(OCc2cc(C(=O)N3CC[C@@H]4CCCC[C@H]4C3)no2)cc1` gave DT40 TDP1 CPT inconclusive, HT1080 IDH1KD tx -8.3%, HT1080-NT tox -1.5%, ELG1 repair inh inconclusive, IL-1B inflam inh -80.6* and DT40 TDP1 no CPT 16.4µM*.
For CC(C)CC(=O)Nc1ccc(-c2nc3ccccc3c(=O)[nH]2)cc1 the results were DT40 TDP1 CPT -1.2%, HT1080 IDH1KD tx -17.9%, HT1080-NT tox -16.5%, ELG1 repair inh inconclusive, IL-1B inflam inh 2.6 and DT40 TDP1 no CPT -23.9%.
CC(=O)Nc1ccc(NC(=O)c2ccc(-n3c(C)ccc3C)cc2)cc1 was read as DT40 TDP1 CPT inconclusive, HT1080 IDH1KD tx -9.0%, HT1080-NT tox -3.4%, ELG1 repair inh 2.4%, IL-1B inflam inh -67.5* and DT40 TDP1 no CPT 16.4µM*.
`O=C(Nc1ccc(S(=O)(=O)NCc2ccccc2)cc1)c1ccc(Br)o1` gave DT40 TDP1 CPT 20.6µM*, HT1080 IDH1KD tx -0.7%, HT1080-NT tox -2.5%, ELG1 repair inh inconclusive, IL-1B inflam inh 24.3 and DT40 TDP1 no CPT 20.6µM*.
For CCCCCC(O)(c1ccc(OCC)cc1)C(CN1CCOCC1)c1ccccc1 (stereo not drawn) the results were DT40 TDP1 CPT inconclusive, HT1080 IDH1KD tx 16.4µM*, HT1080-NT tox inconclusive, ELG1 repair inh inconclusive, IL-1B inflam inh -85.3* and DT40 TDP1 no CPT 16.4µM*.
Cc1cccnc1Nc1nc(-c2ccc(O)c(O)c2)cs1 was read as DT40 TDP1 CPT 3.26µM*, HT1080 IDH1KD tx -22.0%, HT1080-NT tox -29.5%, ELG1 repair inh inconclusive, IL-1B inflam inh 0.0 and DT40 TDP1 no CPT 3.66µM*.
`Cc1cccc(-c2noc(-c3ccccc3NC(=O)C3CC(=O)N(c4ccccc4C)C3)n2)c1` (stereo not drawn) gave DT40 TDP1 CPT 23.1µM* and DT40 TDP1 no CPT 14.6µM*.
For N#CCCn1c(=O)c(-c2cc(F)cc(F)c2)nc2cnc(OCc3ccccc3)nc21 the results were DT40 TDP1 CPT -25.5% and DT40 TDP1 no CPT inconclusive.
For O=c1cc(N2CCN(c3ccc(F)cc3)CC2)[nH]c(=O)n1Cc1ccc(F)cc1 the results were DT40 TDP1 CPT 9.2µM*, HT1080 IDH1KD tx -19.5%, HT1080-NT tox -5.2%, ELG1 repair inh inconclusive, IL-1B inflam inh 11.6 and DT40 TDP1 no CPT 8.2µM*.
`CNc1oc(-c2ccccc2F)nc1S(=O)(=O)c1ccc(C)cc1` gave DT40 TDP1 CPT -2.8%, HT1080 IDH1KD tx 2.2%, HT1080-NT tox -0.5%, ELG1 repair inh -4.6%, IL-1B inflam inh -6.8 and DT40 TDP1 no CPT -17.8%.
Screening C/C(Cn1nnc([N+](=O)[O-])n1)=N\NC(=O)c1ccccc1O returned DT40 TDP1 CPT 14.6µM*, HT1080 IDH1KD tx inconclusive, HT1080-NT tox inconclusive, ELG1 repair inh inconclusive, IL-1B inflam inh -4.4 and DT40 TDP1 no CPT 18.4µM*.
Screening COc1ccc(CCNC(=O)C2CCCN(S(C)(=O)=O)C2)cc1 (stereo not drawn) returned DT40 TDP1 CPT 0.1%, HT1080 IDH1KD tx -4.8%, HT1080-NT tox -1.1%, ELG1 repair inh -5.6%, IL-1B inflam inh 32.6 and DT40 TDP1 no CPT -10.5%.
For COc1ccc(C(O)Cn2c(=N)n(CCCN(C)C)c3ccccc32)cc1 (stereo not drawn) the results were DT40 TDP1 CPT inconclusive, HT1080 IDH1KD tx -1.2%, HT1080-NT tox -12.3%, ELG1 repair inh 2.5%, IL-1B inflam inh -27.8 and DT40 TDP1 no CPT inconclusive.
Screening CC(=C(CCOP(=O)(O)O)SC(=O)c1ccccc1)N(C=O)Cc1cnc(C)nc1N returned DT40 TDP1 CPT -17.8% and DT40 TDP1 no CPT -1.1%.
`Cc1ccc(NC(=O)C2CCN(S(=O)(=O)c3c(C)noc3C)CC2)cc1C` gave DT40 TDP1 CPT inconclusive, HT1080 IDH1KD tx -15.8%, HT1080-NT tox 2.2%, ELG1 repair inh -5.1%, IL-1B inflam inh -12.4 and DT40 TDP1 no CPT inconclusive.
Screening COc1ccccc1N1CCN(C(=O)CSc2ncccc2-c2nc3ccccc3[nH]2)CC1 returned DT40 TDP1 CPT 14.6µM*, HT1080 IDH1KD tx -27.8%, HT1080-NT tox -20.9%, ELG1 repair inh inconclusive, IL-1B inflam inh 0.0 and DT40 TDP1 no CPT inconclusive.
Screening CN(C)C(=O)c1cc2c(c(-c3cccc(C4=CCCCC4)c3)n1)[C@@H](CCO)N(S(=O)C(C)(C)C)C2 (stereo partly drawn) returned DT40 TDP1 CPT 1.0%, HT1080 IDH1KD tx 5.8%, HT1080-NT tox 8.1%, IL-1B inflam inh -18.9 and DT40 TDP1 no CPT -17.5%.
For CCOC(=O)c1sc(NC(=O)CSc2nccc(C)n2)c(C#N)c1C the results were DT40 TDP1 CPT -7.1%, HT1080 IDH1KD tx -17.9%, HT1080-NT tox -1.3%, ELG1 repair inh 5.8%, IL-1B inflam inh 14.2 and DT40 TDP1 no CPT -10.9%.
For COc1cc2c(=O)n(Cc3ccccc3)c(=O)n(CC(=O)NCCc3ccccc3)c2cc1OC the results were DT40 TDP1 CPT 7.31µM*, HT1080 IDH1KD tx -23.5%, HT1080-NT tox -29.1%, ELG1 repair inh 1.7%, IL-1B inflam inh 27.9 and DT40 TDP1 no CPT 14.6µM*.
CC1CN(C(=O)COC(=O)Cc2c(F)cccc2Cl)CC(C)O1 (stereo not drawn) was read as DT40 TDP1 CPT 4.1%, HT1080 IDH1KD tx 2.0%, HT1080-NT tox -1.9%[9.24 µM], ELG1 repair inh 14.3%, IL-1B inflam inh -7.3 and DT40 TDP1 no CPT 8.6%.
Screening Clc1cccc(N/N=C/c2ccc(N3CCOCC3)s2)c1 returned DT40 TDP1 CPT -5.1%, HT1080 IDH1KD tx 12.1%, HT1080-NT tox 7.5%, ELG1 repair inh inconclusive, IL-1B inflam inh 9.5 and DT40 TDP1 no CPT 9.2%.
